Source: article PMC12136788
Changes are numbered by the printed parent chain. Over roughly 24,000 sequences, “enrichment r” has its median near 0.99; the highest 2% begin near 3.7. Shown is part of a subset that was picked to be rich in the highest values.

T1: UNK ZnF1-3 (human, UniProt Q9C0B0 31-174)
T1 sequence: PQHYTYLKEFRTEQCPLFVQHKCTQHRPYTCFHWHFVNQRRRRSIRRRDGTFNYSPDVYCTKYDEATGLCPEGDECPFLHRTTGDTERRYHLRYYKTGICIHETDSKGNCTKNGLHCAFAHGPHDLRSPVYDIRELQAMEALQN

B1: chr5:10264850:10264851:+_ENSG00000150753_ENST00000503026|hu_hu|FALSE|FALSE (ssRNA)
RNA: GGGAGUUCUACAGUCCGACGAUCUUCUCAAUGUCUUCAUUCUUCAGAUUCUCCAGGCUUACGAAUGUCAUCAAUCUUCAAAAUCAUUCUAACCAUUUGUGUUGCAAGAGAUAUCUGUUGCUUUUUGCCAAUCAAGGUUUCUAUCAACAGAGGAUUGAGCAUCA
B2: chr12:75046761:75046762:+_ENSMUSG00000021109_ENSMUST00000021530|mus_mus|FALSE|FALSE (ssRNA)
RNA: GGGAGUUCUACAGUCCGACGAUCAUAUAGAAAAUAUAAAUAGACUGCUGAGCCACCAGUGUCCAAAAAUAACCAACAGAAACAAAAACCCAACAAACAACAACAACUGAACAAAAACAUUAACAAUCAAAAGGAAUGAGAUUACAACAGAGGAUUGAGCAUCA
B3: chr6:13786029:13786030:-_ENSMUSG00000048216_ENSMUST00000115492|mus_mus|FALSE|FALSE (ssRNA)
RNA: GGGAGUUCUACAGUCCGACGAUCAAAAACUCUCCAAUAGCAGGCCACCAGGUAGGGACCCCACAAGGUUAGGAAGAGGAAAGUCAUUAUAUAAAACAUUCUGCUGAUUCUUUUCUCCAUUUUGAACUCAUCCAAGACCAAUAGCAACAGAGGAUUGAGCAUCA
B4: chr4:34514055:34514056:+_ENSMUSG00000028291_ENSMUST00000084299|mus_mus|motif|central (ssRNA)
RNA: GGGAGUUCUACAGUCCGACGAUCCUGGGGAGGAGGUGCAGCAAUAAACAUUUGUUAAAAAGACUGAUAGAAUAAAUAAAACGGCCAAAAAAUAAUAAAGAAAAUCAUAUAAACCCAUUCUGAAACCCCAAGAAAAGUCCUGAACAACAGAGGAUUGAGCAUCA
B5: chr2:166767530:166767531:+_ENSMUSG00000002718_ENSMUST00000002790|mus_mus|FALSE|FALSE (ssRNA)
RNA: GGGAGUUCUACAGUCCGACGAUCAAAUAUUUCUUGUAAUGCUAGUGCCCCAUACUUAAUGCAAUAUAAGUUAAUAAACACUAAGAAACUCUUGAUAAACUUGGUGGUCUUGGAGUUUUGCAGUCUCUGGAAUAGUAGAAUGAACAACAGAGGAUUGAGCAUCA
B6: chr4:34514055:34514056:+_ENSMUSG00000028291_ENSMUST00000084299|mus_mus|FALSE|FALSE (ssRNA)
RNA: B4 RNA with G82U, G83A
B7: 85396044_85398007_762_3pUTR_ENSMUSG00000021549_ENSMUST00000109552|mouse|control|control (ssRNA)
RNA: GGGAGUUCUACAGUCCGACGAUCCACCAAUGUAGUAAUCACCACACAUAGCAAUAAUCCUAAAAUGAUUGACAACAUUUGUCUGACUAAGGAAUGAAAGUACAAAGGACCCCGGCCUCCGAUCACUCUCUCUUAUAAGAUAGCCAACAGAGGAUUGAGCAUCA
B8: chr9:115598534:115598535:+_ENSG00000148158_ENST00000374232|hu_mus|motif|central (ssRNA)
RNA: GGGAGUUCUACAGUCCGACGAUCCAGCUUAUAGCCUCCGGUGACGUGCUUGACUGACUCACCCACUCUGCUCAGCAAUGCGGUCCCUUGCUUCUUGUAGGCAUUCAGGUCCUUAGCAGUGAGGAACACAUUGAAGUGUUCAUUCAACAGAGGAUUGAGCAUCA
B9: chr8:41682716:41682717:-_ENSMUSG00000039431_ENSMUST00000048898|mus_hu|motif|central (ssRNA)
RNA: GGGAGUUCUACAGUCCGACGAUCCACAUCGCUGAGCUGCCAGUAAUGAUUAGGGAGGCCCAUCCGCGUGUAUUCUUCACGGAGAUCGAUCAGCACCCAGCCUUGCUCUCUUUCUUCUUUAUCCAGCAUGGGGUUGAAUGAAAACAACAGAGGAUUGAGCAUCA
B10: 34871406_34871526_3634_3pUTR_ENSMUSG00000037503_ENSMUST00000047534|mouse|control|control (ssRNA)
RNA: GGGAGUUCUACAGUCCGACGAUCAUGGUGGUGGGUUUGCUUCUCCAGAGUCAAGGAGCUUACAGUUUCCAAUACUCCACAACUCUAAACUGCAAGCAGCAGCAGCCGAGGAAGGAAGGCCCCUAGCCUCAGGGACGGCAGCAGCAACAGAGGAUUGAGCAUCA
B11: 91351710_91351830_385_5pUTR_ENSMUSG00000055013_ENSMUST00000027521|mouse|control|control (ssRNA)
RNA: GGGAGUUCUACAGUCCGACGAUCAAGAAAAAGAAAAAGAAAAAGAAAAGAACGCUGAGGAUGAAGCAGUAGAGGGGCUCAGUUCAUAGCAGGGACCAGCGUCCCGGGUCAGCGGGCCGUCCGGGAAGACCGCGGCGCCAUGGACAACAGAGGAUUGAGCAUCA
B12: chr9:108469239:108469240:-_ENSMUSG00000070283_ENSMUST00000074208|mus_hu|FALSE|FALSE (ssRNA)
RNA: GGGAGUUCUACAGUCCGACGAUCGGGAAGCUCAACGGGCGGACAGCGCAGCGAGGGUCGCGCUCGGUACAAGCUACGUAGCGCGAGAGCGGUGGCCAUGGCUGACCAACGCGCGGCGAAGUCGUCACCGGCGCCGUUAGUCCCCAACAGAGGAUUGAGCAUCA
B13: chr2:104430758:104430759:+_ENSMUSG00000027176_ENSMUST00000028599|mus_mus|motif|central (ssRNA)
RNA: GGGAGUUCUACAGUCCGACGAUCGGGACUACAACGUACGCACCAGCCGGCAAAGGGAAGCUAGAAAAGGAAAAUUAAACGGAAGGCAAACCCCACCAAAACCAGGAACACUACCCCUGUCCCUCAGAGCCAAAGCCGCCGCCACAACAGAGGAUUGAGCAUCA
B14: chr4:155540527:155540528:-_ENSMUSG00000041936_ENSMUST00000154494|mus_hu|FALSE|FALSE (ssRNA)
RNA: GGGAGUUCUACAGUCCGACGAUCGCCUGGACGGAAGGGAGGCCGGGCCAGCAGUCCCUCCGGCCAACACUCAGGCAAGAAAAUCAUAUCAAAAAGCAACAAGUUUACAAAAAUAGAAAAUAAUUACAGCGGGCGCGGGGCUCUCAACAGAGGAUUGAGCAUCA
B15: chr12:86311719:86311720:-_ENSMUSG00000042350_ENSMUST00000043169|mus_hu|FALSE|FALSE (ssRNA)
RNA: GGGAGUUCUACAGUCCGACGAUCGACUGCCAAAGGACGCCCCAGGAUCCCGAGCCGGGGGUUGCAGCGCGACGAAGUUCCACCUCCGCUGUCCUGGGAAGGGGCGGCAGCACUCAGCAGAAGACGGGCUCCCCACUCUCCCACCAACAGAGGAUUGAGCAUCA
B16: chr7:23239867:23239868:+_ENSG00000136243_ENST00000258742|hu_hu|FALSE|FALSE (ssRNA)
RNA: GGGAGUUCUACAGUCCGACGAUCCCCAAAACCAGCAGGGCUUCCAGAAGAGGCAGCAGCAAAUCCAGAGUUUGUUUUAAAACUAAAGUUCUGAGCAUUAUCACUGCUGCUGUUAUUGACUGGAAAGCCUGGCGACAUAAAUGUCAACAGAGGAUUGAGCAUCA
B17: chr4:140556289:140556290:+_ENSMUSG00000036622_ENSMUST00000037055|mus_mus|mus_mus_mus_hu_False|8_78 (ssRNA)
RNA: GGGAGUUCUACAGUCCGACGAUCGAUGGAGCUCACCAGGCCCCCUUUUGCCGUGCAGAACCCUGUCCGGGUCACCACUGCCAGGACGUGCGGUCCCACAUAGGCCCGGGCCUGCAAGAUGAGGGUCCCACAGAAGAGUGUGUGCAACAGAGGAUUGAGCAUCA
B18: chr15:100311029:100311030:-_ENSMUSG00000044636_ENSMUST00000061457|mus_mus|motif|central (ssRNA)
RNA: GGGAGUUCUACAGUCCGACGAUCGCCUGGUCUACAUAGCAAGUCCCAGGCCAGCCAGGGCUGUUUAGCAACACACUGCCGGAAAAAAAAAAAAGAAAAAAGAAAAGAAAAGAAAAGAAAAGAAAAGAAAAGAAAAGAAAAGAACAACAGAGGAUUGAGCAUCA
B19: chr18:64617603:64617604:-_ENSMUSG00000024588_ENSMUST00000025484|mus_mus|FALSE|FALSE (ssRNA)
RNA: GGGAGUUCUACAGUCCGACGAUCGCGGGAGGCACACUGGAAGCCAGUUUGGCCUACAUAGGGCAAGCGAGAAAUAAGAUAAAAUAAGAUAAAACACAGGCAAGAGAGAAAUCACAGUUUGUGCCCAGACAAACGUGGCUUCUGCAACAGAGGAUUGAGCAUCA
B20: chr2:181041410:181041411:-_ENSMUSG00000027581_ENSMUST00000103045|mus_hu|FALSE|FALSE (ssRNA)
RNA: GGGAGUUCUACAGUCCGACGAUCAGCAUGAAGCUGGGGGCGGGGGUGGGGGAGGAGGAACAAAAGUUGCAUCUAGACAGAGGUGAACGAAACAAAACCAAAACCCGAACGUGUUCUGUCGCAGGAUGGGCGCCGCCCGUCCCGCAACAGAGGAUUGAGCAUCA
B21: chr15:100311029:100311030:-_ENSMUSG00000044636_ENSMUST00000061457|mus_mus|FALSE|FALSE (ssRNA)
RNA: B18 RNA with G80U, G81A
B22: chr3:38349274:38349275:-_ENSMUSG00000044864_ENSMUST00000156038|mus_mus|FALSE|FALSE (ssRNA)
RNA: GGGAGUUCUACAGUCCGACGAUCAAAUGACCAAGUACAGCAAGCAGGCUGGCUACAGCACCCUGGUCAGCCUGGUCCUCGCCAGAAGCUGUUUUUGUUCUACUUUAAAUCAGUUAAUAAUAAAAACAAAACAAAAGGGAAAAACAACAGAGGAUUGAGCAUCA

Target: T1, UNK ZnF1-3
Experiment: nsRBNS (natural sequence RNA bind-n-seq); RBNS binding buffer (assumed for nsRBNS): 25 mM Tris pH 7.5, 150 mM KCl, 3 mM MgCl2, 0.01% Triton X-100, 500 ug/ml BSA, 20 U/ml SUPERase-In, 4 C; UNK is unkempt and MSI1 is Musashi-1; names of the RNAs are library labels; protein concentration not given here; high values mean tight binding

Binder	binding signal
B1	0.579 enrichment R
B2	3.57 enrichment R
B3	1.71 enrichment R
B4	15.2 enrichment R
B5	1.05 enrichment R
B6	8.55 enrichment R
B7	0.49 enrichment R
B8	0.691 enrichment R
B9	1.07 enrichment R
B10	1.48 enrichment R
B11	4.11 enrichment R
B12	0.446 enrichment R
B13	2.17 enrichment R
B14	4.13 enrichment R
B15	1.33 enrichment R
B16	0.668 enrichment R
B17	1.02 enrichment R
B18	4.43 enrichment R
B19	3.43 enrichment R
B20	3.3 enrichment R
B21	4.34 enrichment R
B22	0.882 enrichment R
